About 7,900 targets were measured; listed, in parts, are those with a hit and a random draw of the rest. About 0.6% of all pairs of compound and target were hits.
Compound: NC(=O)Nc1cc(-c2cccc(F)c2)sc1C(=O)N[C@H]1CCCNC1
Test: log2 fold change, soluble protein after heating vs DMSO (PISA); higher = thermal stabilisation; K562 cells, 10 uM, 30 min; active = over 0.2 and 3.5 SD of the protein, either way, in both replicates (recomputed)
Outline: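 K562 cells at 2×10^6 cells/mL were given 10 μM compound for 30 min. Aliquots then went through 3 min of heating across 48°C-58°C, were pooled, and were extracted in PBS with 0.5% NP-40 at 4°C, and the supernatant after 21,000xg for 90 min was quantified by TMTpro 16plex LC-MS/MS with channel sums equalised. Thermal stability relative to control samples, from duplicates, is given as log2 fold change.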

Sequence of UniProt P48509 (P48509 whole entry, looked up): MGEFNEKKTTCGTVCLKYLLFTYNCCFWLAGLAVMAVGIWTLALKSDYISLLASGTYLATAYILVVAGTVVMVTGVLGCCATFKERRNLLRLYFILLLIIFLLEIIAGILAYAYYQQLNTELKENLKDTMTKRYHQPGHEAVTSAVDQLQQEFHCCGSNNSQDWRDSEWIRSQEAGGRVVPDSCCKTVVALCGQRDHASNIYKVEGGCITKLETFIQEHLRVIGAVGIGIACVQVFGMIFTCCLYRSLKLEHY
Sequence of UniProt P21964 (P21964 whole entry, looked up): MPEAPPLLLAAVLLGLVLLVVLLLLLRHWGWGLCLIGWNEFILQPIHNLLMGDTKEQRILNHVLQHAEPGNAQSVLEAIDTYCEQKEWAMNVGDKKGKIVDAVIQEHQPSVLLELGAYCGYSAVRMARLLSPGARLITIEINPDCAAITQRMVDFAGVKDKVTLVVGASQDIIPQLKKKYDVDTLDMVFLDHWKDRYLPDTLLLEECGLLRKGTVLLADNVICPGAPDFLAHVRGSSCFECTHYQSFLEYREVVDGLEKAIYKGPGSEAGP
Sequence of UniProt Q99439 (Q99439 whole entry, looked up): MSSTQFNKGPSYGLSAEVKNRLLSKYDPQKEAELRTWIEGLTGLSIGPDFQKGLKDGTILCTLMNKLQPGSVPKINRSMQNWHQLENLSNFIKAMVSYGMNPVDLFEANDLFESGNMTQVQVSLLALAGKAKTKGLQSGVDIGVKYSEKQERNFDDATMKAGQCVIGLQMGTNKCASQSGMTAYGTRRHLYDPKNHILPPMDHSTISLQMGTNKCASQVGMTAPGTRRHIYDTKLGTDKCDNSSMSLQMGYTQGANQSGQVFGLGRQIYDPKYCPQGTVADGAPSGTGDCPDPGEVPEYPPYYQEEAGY
Sequence of UniProt Q9UNS2 (Q9UNS2 whole entry, looked up): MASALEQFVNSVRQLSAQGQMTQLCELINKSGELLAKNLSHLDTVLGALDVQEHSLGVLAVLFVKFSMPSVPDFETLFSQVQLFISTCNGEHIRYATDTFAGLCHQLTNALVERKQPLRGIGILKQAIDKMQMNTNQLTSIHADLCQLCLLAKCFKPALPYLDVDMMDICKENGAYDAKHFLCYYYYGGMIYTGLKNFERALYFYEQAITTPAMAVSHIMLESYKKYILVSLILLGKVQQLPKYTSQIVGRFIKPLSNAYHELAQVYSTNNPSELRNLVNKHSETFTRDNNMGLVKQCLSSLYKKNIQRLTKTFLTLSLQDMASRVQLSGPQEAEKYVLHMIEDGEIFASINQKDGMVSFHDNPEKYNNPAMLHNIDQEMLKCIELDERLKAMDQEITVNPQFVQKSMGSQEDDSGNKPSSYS
Sequence of UniProt Q9BT78 (Q9BT78 whole entry, looked up): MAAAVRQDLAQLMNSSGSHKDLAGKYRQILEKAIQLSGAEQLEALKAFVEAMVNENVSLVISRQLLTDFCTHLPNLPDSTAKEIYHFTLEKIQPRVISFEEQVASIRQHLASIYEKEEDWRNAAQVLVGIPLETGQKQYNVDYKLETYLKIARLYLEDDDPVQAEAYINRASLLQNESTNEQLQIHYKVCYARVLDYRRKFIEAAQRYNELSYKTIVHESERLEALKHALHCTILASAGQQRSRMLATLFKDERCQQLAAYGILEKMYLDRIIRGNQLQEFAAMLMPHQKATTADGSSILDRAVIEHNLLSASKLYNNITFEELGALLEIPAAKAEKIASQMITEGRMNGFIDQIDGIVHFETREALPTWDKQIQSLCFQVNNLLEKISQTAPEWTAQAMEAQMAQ
Sequence of UniProt Q01459 (Q01459 whole entry, looked up): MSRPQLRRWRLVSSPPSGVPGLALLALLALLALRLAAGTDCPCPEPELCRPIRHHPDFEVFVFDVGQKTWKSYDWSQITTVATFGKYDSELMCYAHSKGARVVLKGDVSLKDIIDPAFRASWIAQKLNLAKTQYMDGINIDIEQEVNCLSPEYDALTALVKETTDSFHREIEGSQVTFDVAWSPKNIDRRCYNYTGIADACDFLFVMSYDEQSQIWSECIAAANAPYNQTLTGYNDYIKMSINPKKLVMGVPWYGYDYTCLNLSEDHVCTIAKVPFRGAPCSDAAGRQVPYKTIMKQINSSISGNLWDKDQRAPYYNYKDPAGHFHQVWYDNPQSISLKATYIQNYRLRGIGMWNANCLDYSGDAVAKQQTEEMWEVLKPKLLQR
Sequence of UniProt P0C0L4 (P0C0L4 whole entry, looked up): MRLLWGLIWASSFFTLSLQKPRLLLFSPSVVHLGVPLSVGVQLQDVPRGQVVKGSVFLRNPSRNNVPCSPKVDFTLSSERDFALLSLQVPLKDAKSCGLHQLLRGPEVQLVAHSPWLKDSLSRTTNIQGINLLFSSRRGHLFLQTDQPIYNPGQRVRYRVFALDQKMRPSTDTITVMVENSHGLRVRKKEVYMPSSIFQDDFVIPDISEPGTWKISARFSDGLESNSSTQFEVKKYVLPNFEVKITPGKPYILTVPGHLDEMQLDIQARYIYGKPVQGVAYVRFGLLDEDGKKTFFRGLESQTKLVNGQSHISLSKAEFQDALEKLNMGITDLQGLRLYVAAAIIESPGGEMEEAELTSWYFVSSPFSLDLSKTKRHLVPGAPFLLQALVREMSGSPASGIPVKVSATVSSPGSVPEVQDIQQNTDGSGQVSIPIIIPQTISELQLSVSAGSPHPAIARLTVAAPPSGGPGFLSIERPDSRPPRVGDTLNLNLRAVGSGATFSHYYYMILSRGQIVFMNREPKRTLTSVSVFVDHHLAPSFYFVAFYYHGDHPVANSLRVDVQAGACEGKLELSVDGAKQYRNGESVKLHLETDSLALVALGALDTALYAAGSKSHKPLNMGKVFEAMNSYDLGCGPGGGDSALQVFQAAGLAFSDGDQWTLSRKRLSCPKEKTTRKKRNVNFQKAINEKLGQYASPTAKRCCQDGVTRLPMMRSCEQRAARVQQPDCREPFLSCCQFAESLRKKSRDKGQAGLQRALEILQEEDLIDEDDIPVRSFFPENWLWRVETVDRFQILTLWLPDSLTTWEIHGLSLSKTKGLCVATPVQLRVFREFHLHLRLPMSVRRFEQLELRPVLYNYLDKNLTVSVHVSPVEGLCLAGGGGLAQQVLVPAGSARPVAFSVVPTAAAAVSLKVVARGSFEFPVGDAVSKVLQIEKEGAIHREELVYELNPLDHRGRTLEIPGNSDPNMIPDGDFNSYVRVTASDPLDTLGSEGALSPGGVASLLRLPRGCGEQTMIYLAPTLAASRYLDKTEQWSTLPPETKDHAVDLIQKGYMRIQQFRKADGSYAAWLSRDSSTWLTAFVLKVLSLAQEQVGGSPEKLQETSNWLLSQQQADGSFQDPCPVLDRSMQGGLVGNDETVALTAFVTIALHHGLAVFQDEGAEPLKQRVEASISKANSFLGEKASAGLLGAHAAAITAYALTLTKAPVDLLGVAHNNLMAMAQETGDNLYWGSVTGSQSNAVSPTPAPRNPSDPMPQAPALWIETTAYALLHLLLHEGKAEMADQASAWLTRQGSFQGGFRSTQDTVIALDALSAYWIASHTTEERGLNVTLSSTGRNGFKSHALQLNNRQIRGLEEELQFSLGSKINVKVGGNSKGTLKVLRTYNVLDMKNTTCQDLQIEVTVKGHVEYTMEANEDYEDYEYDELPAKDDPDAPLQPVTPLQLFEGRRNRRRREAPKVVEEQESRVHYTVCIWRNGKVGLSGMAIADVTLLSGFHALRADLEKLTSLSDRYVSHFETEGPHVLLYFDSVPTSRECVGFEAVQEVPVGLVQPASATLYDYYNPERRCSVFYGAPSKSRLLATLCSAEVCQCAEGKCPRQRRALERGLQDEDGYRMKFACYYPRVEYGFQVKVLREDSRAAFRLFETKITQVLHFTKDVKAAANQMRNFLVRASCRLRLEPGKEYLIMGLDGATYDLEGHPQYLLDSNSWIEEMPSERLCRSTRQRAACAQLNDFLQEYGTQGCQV
Sequence of UniProt Q8N1A6 (Q8N1A6 whole entry, looked up): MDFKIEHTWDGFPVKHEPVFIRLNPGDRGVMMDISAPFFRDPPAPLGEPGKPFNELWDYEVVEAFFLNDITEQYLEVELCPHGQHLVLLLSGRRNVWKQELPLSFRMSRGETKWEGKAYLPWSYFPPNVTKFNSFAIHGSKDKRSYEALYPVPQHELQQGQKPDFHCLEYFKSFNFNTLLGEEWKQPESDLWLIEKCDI
Sequence of UniProt Q9Y646 (Q9Y646 whole entry, looked up): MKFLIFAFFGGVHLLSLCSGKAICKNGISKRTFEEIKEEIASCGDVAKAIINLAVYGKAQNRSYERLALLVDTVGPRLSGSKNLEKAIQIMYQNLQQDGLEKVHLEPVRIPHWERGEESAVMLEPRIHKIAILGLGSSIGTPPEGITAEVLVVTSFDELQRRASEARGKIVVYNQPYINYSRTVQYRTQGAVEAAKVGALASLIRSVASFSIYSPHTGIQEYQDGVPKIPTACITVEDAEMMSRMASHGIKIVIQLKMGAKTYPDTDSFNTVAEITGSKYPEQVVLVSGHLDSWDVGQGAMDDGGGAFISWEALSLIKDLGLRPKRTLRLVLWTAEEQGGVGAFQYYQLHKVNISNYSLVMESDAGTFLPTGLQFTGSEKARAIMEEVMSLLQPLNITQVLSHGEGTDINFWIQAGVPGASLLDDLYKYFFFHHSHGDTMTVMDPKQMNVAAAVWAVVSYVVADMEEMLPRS
Sequence of UniProt P14854 (P14854 whole entry, looked up): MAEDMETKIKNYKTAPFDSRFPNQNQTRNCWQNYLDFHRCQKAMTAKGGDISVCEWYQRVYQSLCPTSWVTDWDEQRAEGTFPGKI
Sequence of UniProt P16152 (P16152 whole entry, looked up): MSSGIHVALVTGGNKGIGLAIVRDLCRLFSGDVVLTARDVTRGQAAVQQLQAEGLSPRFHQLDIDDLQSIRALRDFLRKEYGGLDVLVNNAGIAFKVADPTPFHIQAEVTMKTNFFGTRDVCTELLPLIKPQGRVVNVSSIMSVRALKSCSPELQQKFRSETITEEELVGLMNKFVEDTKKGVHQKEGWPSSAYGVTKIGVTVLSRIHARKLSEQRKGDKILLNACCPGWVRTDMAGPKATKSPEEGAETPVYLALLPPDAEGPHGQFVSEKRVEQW

log2 fold change, inactive:
CD151 (UniProt P48509) -0.054
CBX1 (UniProt P83916) 0.02
CHCHD2 (UniProt Q9Y6H1) -0.039
CCNK isoform 4 (UniProt O75909) -0.053
CBR1 (UniProt P16152) -0.002
CASP2 (UniProt P42575) -0.317
COCH (UniProt O43405) 0.024
CTBS (UniProt Q01459) 0.088
CDKN2AIP (UniProt Q9NXV6) 0.003
CBS (UniProt P35520) -0.008
COMT (UniProt P21964) -0.052
CCDC9 (UniProt Q9Y3X0) 0.021
CHD4 isoform 2 (UniProt Q14839) -0.043
COX5A (UniProt P20674) 0.019
CLCN3 (UniProt P51790) -0.019
C4A (UniProt P0C0L4) -0.024
CCAR2 isoform 2 (UniProt Q8N163) -0.056
COPS4 (UniProt Q9BT78) 0.015
CDK16 isoform 2 (UniProt Q00536) -0.07
COPS3 (UniProt Q9UNS2) 0
C4orf33 (UniProt Q8N1A6) 0.152
COPS8 (UniProt Q99627) 0.02
CDK5RAP3 isoform 4 (UniProt Q96JB5) -0.025
CCZ1 (UniProt P86791) 0.036
CSTF2 (UniProt P33240) 0.015
COX6B1 (UniProt P14854) -0.039
CNDP2 (UniProt Q96KP4) -0.013
CPQ (UniProt Q9Y646) 0.083
CA1 (UniProt P00915) 0.01
CNN2 (UniProt Q99439) -0.029
CSNK2A2 (UniProt P19784) -0.069
CNOT2 (UniProt Q9NZN8) -0.012
CETN2 (UniProt P41208) -0.051
CPSF1 (UniProt Q10570) 0.024
CSTF3 (UniProt Q12996) 0.011

log2 fold change, active:
CRK (UniProt P46108) -0.81
